Measurements reported in PubChem BioAssay AID1259354 (Paczesny and Yang Labs, IUPUI and University of Michigan, 2018).
About 1,800 (2.3%) of roughly 78,000 compounds were called active. Not shown: some 27% with an inconclusive outcome. Rule as the data show it: active = inhibition above about 30%; inconclusive = mostly about 10% to 28%; inactive = weaker than that. For the sample, actives were picked, then their nearest neighbours and some compounds at random.

biological target: Interleukin-1 receptor-like 1 (Homo sapiens) (UniProt Q01638); assay: blocks human ST2 binding to IL-33, primary screen, biochemical, AlphaLISA (AID 1259354); conditions: AlphaLISA ST2-Fc/biotin-IL-33 interaction, 1 h; at 17 µM, stronger effect = higher value
Sequence (Q01638 whole entry, looked up): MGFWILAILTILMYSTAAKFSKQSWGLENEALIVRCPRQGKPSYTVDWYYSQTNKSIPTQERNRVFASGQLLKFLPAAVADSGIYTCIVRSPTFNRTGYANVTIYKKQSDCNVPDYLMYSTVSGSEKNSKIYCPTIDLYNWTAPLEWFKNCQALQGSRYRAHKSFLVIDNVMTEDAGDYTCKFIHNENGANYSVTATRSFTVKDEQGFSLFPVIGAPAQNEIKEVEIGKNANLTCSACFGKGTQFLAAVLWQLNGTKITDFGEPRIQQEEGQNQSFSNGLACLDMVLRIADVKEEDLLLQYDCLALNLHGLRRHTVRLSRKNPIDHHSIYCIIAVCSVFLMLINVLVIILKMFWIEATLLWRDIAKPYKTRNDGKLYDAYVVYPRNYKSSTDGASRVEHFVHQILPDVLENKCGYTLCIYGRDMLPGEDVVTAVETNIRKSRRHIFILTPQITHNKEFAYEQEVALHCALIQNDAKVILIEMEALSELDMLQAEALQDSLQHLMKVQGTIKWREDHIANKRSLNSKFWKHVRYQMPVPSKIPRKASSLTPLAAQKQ

| SMILES | inhibition |
| --- | --- |
| COc1ccc(Cl)cc1NC(=O)c1nn(-c2ccc(Cl)cc2)c(=O)c2ccccc12 | inactive |
| Cc1cccc(NC(=O)CN2C(=O)CC(c3ccccc3)=Nc3ccccc32)c1 | inactive |
| CN(C)c1ccc(/C=C2\N=C(c3cccc(I)c3)OC2=O)cc1 | inactive |
| Brc1ccc(CSc2cccc3cccnc23)cc1 | inactive |
| Cc1nn(C(=O)c2cccnc2)c(C)c1Sc1ccc(Cl)cc1 | inactive |
| CN(Cc1ccccc1)C(=O)CN1C(=O)/C(=C\c2cccc(Cl)c2)Sc2ccccc21 | 44% (active) |
| NC(=O)c1c(NC(=O)c2cc(=O)c3ccccc3o2)sc2c1CCCCC2 | inactive |
| O=C(O)Cn1c2ccccc2c2cc(Cl)ccc21 | inactive |
| COCCn1ccnc1-c1[nH]cnc1-c1ccccc1 | inactive |
| COCc1cc(CNC(=O)c2csc3c2CCCC3)[nH]n1 | inactive |
| O=C(c1ccccc1Cl)N1CCCCC1 | inactive |
| Cc1cc(NC(=O)c2ccccc2Cl)nc2c1c(=O)oc1ccccc12 | inactive |
| Clc1ccc(-c2csc(Nc3ncccn3)n2)cc1 | inactive |
| CN(C)C(=O)c1ccc(S(=O)(=O)NC2CCCCCC2)s1 | inactive |
| Cc1nn(-c2cccc(Br)c2)c(C)c1[C@@H]1C=C[C@@H](NS(=O)(=O)c2ccccc2)C1 | inactive |
| CC(C)NC(=O)C(CCO)NC(C)C (stereo not given) | inactive |
| CCCCN(CC)S(=O)(=O)c1ccc2[nH]c(=O)cc(C(=O)NC3CCCCC3C)c2c1 (stereo not given) | inactive |
| CN(Cc1ccccc1)C(=O)c1cc(-c2ccc(Cl)cc2)on1 | inactive |
| CC(C)c1ccc(Nc2c(-c3cccs3)nc3cnccn23)cc1 | inactive |
| O=C1NC(=O)/C(=C\c2ccc(-c3ccc(F)c(Cl)c3)o2)S1 | 34% (active) |
| O=C(O)c1ccc(O)c(C=Nc2ccc3oc(-c4ccccc4)nc3c2)c1 | inactive |
| CCOC(=O)c1c(C)n(C)c2ccc(OC(=O)c3ccc(OC)cc3)cc12 | inactive |
| O=C1CN(C(=O)c2nn(CCCc3ccccc3)c3c2CN(Cc2cccnc2)CC3)CCN1 | inactive |
| C=CCOc1ccc(C2C(C(=O)OCC(C)C)=C(C)N=C3SCCC(=O)N32)cc1 (stereo not given) | inactive |

| SMILES | inhibition |
| --- | --- |
| CCc1c(-c2ccccc2)nc2ccccc2c1C(=O)NCC1CCCO1 (stereo not given) | inactive |
| CCC1=Nc2cc(C(=O)NCCN(CC)CC)ccc2Sc2ccc(C)cc21 | inactive |
| N#Cc1nc(COc2ccc(Cl)cc2)oc1N1CCCC1 | 73% (active) |
| O=C(Nc1ccc([N+](=O)[O-])cc1Br)c1cncc(Br)c1 | 47% (active) |
| N#CC1=C(N)OC2=C(C(=O)CC(c3ccccc3)C2)C1c1cccs1 (stereo not given) | inactive |
| CNc1nc2c(C)cccn2c(=O)c1C=Nc1ccc(OC)cc1 | 98% (active) |
| Fc1ccc(C=Nc2c(-c3ccco3)nc3ccccn23)cc1 | 49% (active) |
| O=C(Cn1c2ccccc2c(=O)c2ccccc21)Nc1ccccc1Cl | inactive |
| FC(F)(F)c1cccc(NCn2nnc3ccccc32)c1 | inactive |
| CCCCNC(=O)CNC(=O)Cn1ccc2ccccc2c1=O | inactive |
| Cc1cc(=O)[nH]c(SCC(=O)Nc2ccc(F)cc2)n1 | inactive |
| OC(C#Cc1ccccc1)C#Cc1ccccc1 | inactive |
| O=C(c1ccnc(-n2cnnc2)c1)N1CCC2(CC1)C(=O)Nc1ccccc12 | inactive |
| COc1ccc(OC)c(S(=O)(=O)NCCC(C)C)c1 | inactive |
| CCN(CC)C(=O)Cn1cnc2sc(C(=O)Nc3cccc(C(F)(F)F)c3)c(C)c2c1=O | inactive |
| CN1CCN(C(=O)CC2(c3ccccc3Cl)CC(=O)N(C3CCCC3)C2=O)[C@@H](c2ccccc2)C1 (stereo not given in full) | inactive |
| COc1ccc(N=Cc2ccc3ncccc3c2)cc1 | inactive |
| COC(=O)c1nc2n(n1)C(c1ccc(F)cc1)C1=C(CCCC1=O)N2 (stereo not given) | inactive |
| COc1ccc(-c2cc(C(=O)Nc3cccnc3)c3ccccc3n2)cc1 | inactive |
| O=C(Nc1ccc(Cl)cc1)Nc1ccc2n(c1=O)C[C@H]1C[C@@H]2CN(C(=O)Cc2cccs2)C1 | inactive |
| CSc1ccccc1NC(=O)c1cc(-c2ccc(Br)cc2)on1 | inactive |
| O=c1/c(=C/c2cccc([N+](=O)[O-])c2)sc2n1CN(c1cccc(C(F)(F)F)c1)CN=2 | inactive |
| Cc1nc(-c2cccc(NC(=O)C3CCN(c4ccccc4)C3=O)c2)no1 (stereo not given) | 37% (active) |
| Cc1ccc(C(=O)Nc2ccc3nn(-c4ccccc4)nc3c2)cc1 | inactive |

| SMILES | inhibition |
| --- | --- |
| Cn1c(=O)c2c(SCC(=O)NC3CCCC3)nc(-c3ccc(F)cc3)nc2n(C)c1=O | inactive |
| COc1cc(NS(=O)(=O)c2ccc3c(c2)CCN3C(=O)C2CC2)cc(OC)c1 | inactive |
| CN1CCCC2(CC1)CCN(C(=O)c1cc3ccccc3n(C)c1=O)CC2 | inactive |
| O=C(c1ccccc1F)N1CCc2c(c(C(=O)N3CCOCC3)nn2CCCc2ccccc2)C1 | inactive |
| O=C(Nc1cccc(-c2cccc(Cl)c2)c1)C1CCN(C(=O)c2ccccc2)CC1 | inactive |
| COc1ccc(-c2oc3ncn(Cc4ccco4)c(=N)c3c2-c2ccc(OC)cc2)cc1 | 31% (active) |
| Cc1c(CCC#N)c(-n2ccnc2)n2c(nc3ccccc32)c1C#N | inactive |
| CN(C)CCCNc1c2c(c(C#N)c3nc4ccccc4n13)CCC2 | 51% (active) |
| CCN(CC)S(=O)(=O)c1ccc(C(=O)Nc2nnc(-c3cc(OC)cc(OC)c3)o2)cc1 | inactive |
| Cc1ccc(NC(=O)CNCC(C)c2ccccc2)c(C)c1 (stereo not given) | inactive |
| COc1ccc(C2=NN3COc4ccc(Br)cc4C3C2)cc1 (stereo not given) | 36% (active) |
| O=C(Nc1ccc2c(c1)OCO2)C1CCN(S(=O)(=O)c2ccc(F)cc2)CC1 | inactive |
| O=C(NC1CCCCCCC1)c1cccs1 | inactive |
| CCn1c(=O)cc(O)c2ccccc21 | 85% (active) |
| COc1cc(/C=C2/C(=O)N(c3ccc(Cl)c(Cl)c3)N=C2C)cc(Br)c1O | 37% (active) |
| N#C/C(=C\c1ccc(-c2cccc([N+](=O)[O-])c2)o1)C(=O)Nc1cccc(C(F)(F)F)c1 | 30% (active) |
| Cc1ccc(-c2noc(CCC(=O)N(C)c3cc(Cl)ccc3C)n2)cc1 | inactive |
| Clc1cccc(CN2CCN(c3ccccn3)CC2)c1 | inactive |
| O=C1CC(c2ccccc2)=NN1c1ccc([N+](=O)[O-])cc1 | 43% (active) |
| Cn1c(=O)cc(SCC(=O)N2CCN(C(=O)c3ccco3)CC2)c2ccccc21 | inactive |
| Cc1cc(Cl)ccc1NC(=O)COc1ccc([N+](=O)[O-])cc1 | inactive |
| CCOC(=O)CSC1=C(C#N)C(c2ccccc2)CC(=O)N1 (stereo not given) | inactive |
